Pf growth 48h = P. falciparum growth inhibition at 48 hours (one generation) | P. falciparum luciferase growth in erythrocytes, 48 h | Potency, µM (series often up to 28.7 µM), usual class: inhibitors | 5.9% of 310,000 active
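In quantitative HTS format, infected erythrocytes bearing luciferase-reporter parasites were treated for a single generation at 37 C. Luminescence after adding detection reagent served as the growth measure.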
Shiga toxin inh = inhibitors of Shiga toxin in Vero cells; Vero cells, Shiga toxin protein synthesis inhibition reporter; inhibition, % at 38.7 µM; 9.2% of 290,000 active; AID 2315; in the data active = inhibition mostly above about 28%, no sharp cut-off; inactive = mostly below about 43%
LASV entry inh = inhibitors of Lassa virus binding or cell entry; Lassa virus pseudotype entry inhibition, cell reporter; 1.2% of 300,000 active; Potency, µM (highest dose often 37.9 µM), actives largely listed as inhibitors; calls by dose curve; tested in HEK293 cells; also: nearly all actives have a fitted effect of over 50% in size
CHX counter = counter-screen for Shiga toxin inhibitors: cycloheximide protein synthesis inhibition. cell reporter, cycloheximide protein synthesis inhibition counterscreen. max response, %. 12% of 300,000 active; in the data active = max response mostly above about 13%, no sharp cut-off; inactive = mostly below about 14%; also: read at 38.3 µM for the half of the compounds with a filed dose
Marburg entry inh = blocks Marburg virus binding to or entry into cells | Marburg virus pseudotyped entry inhibition, cell reporter | Potency, µM (doses to about 37.8 µM), usual class: inhibitors | 1.8% of 300,000 active | AID 540276; calls by dose curve; tested in HEK293 cells
Pf growth 96h = P. falciparum growth inhibition at 96 hours; 6.9% of 320,000 active; AID 504834; P. falciparum luciferase reporter growth, 96 h; Potency, µM (highest dose often 28.7 µM), hits mostly inhibitors
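Cell-based qHTS: luciferase-tagged P. falciparum in erythrocytes (2% hematocrit, 0.05% parasitemia final) incubated with compounds for 96 hours, 37 C, 5% CO2; luciferase detection reagent then added and luminescence measured.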
A number is an active result; 0 = inactive; ? = inconclusive; - = no result shown; [ ] = another dose, or the depositor's remark. A selection: hits, their analogues and other compounds. The true share with any hit is near 19%. Unless noted, calls follow the shape of the dose curve; as a rule, active = well fitted inhibition curve with a large enough effect; inconclusive = small, poorly fitted or top-dose-only effect, or another doubt; inactive = no such curve, though single readings can be large or run the other way.

SMILES	Pf growth 48h	Shiga toxin inh	LASV entry inh	CHX counter	Marburg entry inh	Pf growth 96h
CC(C)CN1CCN(Cc2cccn2-c2ccc(Cl)cn2)CC1CCO (stereo not drawn)	?	0	?	0	?	0
CCN(CC)CCOC(=O)C(O)(c1ccccc1)c1ccccc1	0	0	0	0	0	0
Cc1ccc(C2=NN(S(=O)(=O)c3ccccc3)C(c3ccco3)C2)cc1 (stereo not drawn)	9.28µM	-	-	-	-	11.7µM
COc1ccc(-n2c(N)c(C(=O)NCc3ccco3)c3nc4ccccc4nc32)cc1	?	0	0	0	0	?
CCC(=O)c1ccc(OCc2ccc(C(=O)c3ccccc3)cc2)cc1	0	0	5µM	0	?	0
N#CCn1cnc2sc(-c3ccccc3)cc2c1=O	0	0	0	27	?	0
COCCCn1c(N)c(C(=O)OCCOC)c2nc3ccccc3nc21	0	0	0	0	?	?
CC(C)Cc1ccc(C#N)c(SCC(N)=O)n1	-	0	?	0	0	0
O=C(Nc1ccc(O)cc1)/C(=C\c1cccs1)NC(=O)c1ccccc1	0	0	0	0	0	0
Cc1ccc(OCC(=O)N(Cc2ccccc2)c2ccccn2)cc1	0	0	-	32	-	0
CCCNC(=O)N1[C@H]2CC[C@@H]1C(C(=O)OC)=C(c1ccc(OC)c(OC)c1)C2	0	-	-	-	-	0
CCOc1cc(N2CCOCC2)c(OCC)cc1NC(=O)c1ccc(=O)n(Cc2ccccc2)n1	0	0	-	0	0	?
Cc1ccc(N/C(N)=N/c2nc(C)cc(C)n2)cc1	?	0	0	0	0	0
Cc1cc(OCc2cc(C(=O)N3CCN(C)C(=O)[C@@H]3C)no2)cc(C)c1Cl	?	0	-	0	-	?
Cc1ccccc1C(=O)NC1CCN(Cc2nnnn2C2CCCC2)CC1	0	0	0	0	0	6.6µM
CC(=O)c1csc(COc2ccc(Cl)cc2)n1	0	38	-	44	-	0
COCCNC(=S)NC(=O)c1ccc(C(C)(C)C)cc1	0[5.75 µM]	96	-	59	-	?
CC(CNC(=O)c1cc(COc2ccc3ncccc3c2)on1)c1ccccc1 (stereo not drawn)	?	0	?	0	?	0
N#Cc1c(C(F)(F)F)cc(-c2ccc(Cl)c(Cl)c2)nc1SCCN1CCOCC1	?	0	0	0	?	2.3µM
CC(=O)c1cnc(-c2ccccn2)s1	10µM	0	0	34	?	?
COc1ccc(C(=O)NCCCc2nc3ccccc3n2Cc2ccccc2C)cc1OC	?	0	0	0	0	9.28µM
CCC(=O)c1ccc(OCc2ccc(C(=O)OC)cc2)c(OC)c1	0	0	0	0	0	0
CC1CCC(C(C)C)C(OC(=O)Cn2c(COc3ccccc3)[n+](C)c3ccccc32)C1 (stereo not drawn)	1.65µM	0	?	0	?	2.33µM
CCN(CC)C(=O)Oc1ccc2c(=O)c(-c3ccccc3)coc2c1	0	85	0	50	?	-
Cc1ccccc1CN1CCN(C(=O)c2cccc3ccccc23)CC1	12µM	0	-	0	-	0
SMILES	Pf growth 48h	Shiga toxin inh	LASV entry inh	CHX counter	Marburg entry inh	Pf growth 96h
Cc1ccc(-c2nc(C3CCN(S(=O)(=O)c4ccc(C(F)(F)F)cc4)CC3)no2)cc1	0	0	0	0	0	0
COC(=O)C1=C(c2cccc(OCc3ccccc3)c2)C[C@@H]2CC[C@H]1N2C(=O)NCc1cccc(F)c1	8.28µM	-	-	-	-	?
Nc1c(Cl)c(Cl)nc(C(=O)N/N=C/c2cccnc2)c1Cl	0	0	0	0	0	?
O=C1OC2(CCCCC2)CC2=C1C1O[C@](c3ccsc3)(Cc3c1ccc1ccccc31)O2	0[5.75 µM]	0	-	0	-	?
CCOc1ccc2cc(C3CC(c4ccco4)=NN3S(=O)(=O)c3ccccc3)c(Cl)nc2c1 (stereo not drawn)	14.7µM	67.6	0	18.6	0	13.1µM
COc1cc(OC)cc(C(=O)NNC(=O)Cc2ccc(OC)c(S(=O)(=O)N3CCOCC3)c2)c1	0	0	0	0	0	0
CN(CC(=O)NC(=O)NC1CCCCC1)CC(=O)Nc1ccc(OC(F)(F)F)cc1	5.2µM	-	?	-	0	?
COc1ccc(CCN2CC(C(=O)N(C)CCn3nc(C)cc3C)CCC2=O)cc1 (stereo not drawn)	0	0	-	0	-	?
Cc1ccc(NC(=O)/C(=C\c2cccs2)NC(=O)c2ccccc2)cc1	?	0	0	0	0	7.4µM
O=C(CCCn1cncn1)N1CCCC(N2CCN(c3ccc(F)cc3)CC2)C1 (stereo not drawn)	0	0	0	0	0	?
Cc1c(Br)c([N+](=O)[O-])nn1CCCC(=O)N1CCN(c2ccccc2)CC1	?	0	0	0	12.6µM	?
